Source: PubChem BioAssay (NCATS)
Inconclusive results are not listed. Active and inactive are the calls of the source. Calls follow the shape of the dose curve; as a rule, active = well fitted curve in the direction sought with a large enough effect; inconclusive = small, poorly fitted or top-dose-only effect, or another doubt; inactive = no such curve, though single readings can be large; an effect the other way counts as inactive or inconclusive.

How the values were obtained:
[1] = molecular target: Rap guanine nucleotide exchange factor 3 (Homo sapiens) (UniProt O95398); experiment: Confirmatory qHTS for antagonist of cAMP-regulated guanine nucleotide exchange factor 3 (EPAC1) (AID 1645880); also: nearly all actives have a fitted effect of over 55% in size; also: potency is read from the fitted curve at half-maximal effect
Rap guanine nucleotide exchange factor 3 (Homo sapiens), sequence (O95398 whole entry, looked up): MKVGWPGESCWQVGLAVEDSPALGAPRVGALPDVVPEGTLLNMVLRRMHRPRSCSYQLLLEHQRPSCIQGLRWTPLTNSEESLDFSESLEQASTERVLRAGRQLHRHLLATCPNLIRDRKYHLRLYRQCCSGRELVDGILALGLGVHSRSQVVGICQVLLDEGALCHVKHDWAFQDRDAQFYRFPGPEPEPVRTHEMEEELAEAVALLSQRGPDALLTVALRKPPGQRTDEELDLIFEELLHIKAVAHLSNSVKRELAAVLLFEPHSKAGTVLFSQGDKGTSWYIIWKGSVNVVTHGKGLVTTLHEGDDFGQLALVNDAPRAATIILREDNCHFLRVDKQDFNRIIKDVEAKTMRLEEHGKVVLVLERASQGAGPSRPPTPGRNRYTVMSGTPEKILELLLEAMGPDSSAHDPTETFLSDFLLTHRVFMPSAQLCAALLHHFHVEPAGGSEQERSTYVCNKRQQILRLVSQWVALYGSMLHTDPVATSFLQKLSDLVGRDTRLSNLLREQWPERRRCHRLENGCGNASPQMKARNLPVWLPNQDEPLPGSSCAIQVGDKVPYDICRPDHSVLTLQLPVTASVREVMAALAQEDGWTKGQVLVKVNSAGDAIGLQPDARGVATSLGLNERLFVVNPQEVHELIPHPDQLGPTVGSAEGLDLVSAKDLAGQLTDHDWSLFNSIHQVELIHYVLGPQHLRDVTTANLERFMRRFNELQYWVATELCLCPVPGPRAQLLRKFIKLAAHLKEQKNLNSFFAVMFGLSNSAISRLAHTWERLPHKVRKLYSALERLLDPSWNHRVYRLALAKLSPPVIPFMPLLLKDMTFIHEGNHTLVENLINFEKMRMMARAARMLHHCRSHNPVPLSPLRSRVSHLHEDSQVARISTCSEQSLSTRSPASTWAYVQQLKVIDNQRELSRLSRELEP
How it was run: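 Nucleotide exchange uses 100 nM EPAC1, 250 nM RAP1B-BODIPY-GDP and 50 uM GDP, with compounds in a concentration-titration series. After 5 min at room temperature, fluorescence (480 nm ex/540 nm em) is read every 5 min for 30 min. Data are normalized to control ATA and DMSO.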

[2] = molecular target: Rap guanine nucleotide exchange factor 3 (Homo sapiens) (UniProt O95398); experiment: Confirmatory qHTS for agonist of cAMP-regulated guanine nucleotide exchange factor 3 (EPAC1) (AID 1645881); also: nearly all actives have a fitted effect of over 75% in size; also: potency is read from the fitted curve at half-maximal effect;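 as to activation: EPAC1 catalysed release of BODIPY-GDP from Rap1B seen as fluorescence loss; 100% = effect of cAMP agonist control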
[3] = molecular target: Rap guanine nucleotide exchange factor 4 (Homo sapiens) (UniProt Q8WZA2); experiment: Confirmatory qHTS for agonist of cAMP-regulated guanine nucleotide exchange factor 4 (EPAC2) (AID 1645884);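 also: nucleotide exchange releases bodipy-GDP from Rap1 and this lowers its fluorescence; nearly all actives have a fitted effect of over 65% in size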; also: potency is read from the fitted curve at half-maximal effect; as to activation: % is scaled to controls: 0 for no effect and ±100 for the full control effect
Rap guanine nucleotide exchange factor 4 (Homo sapiens), sequence (Q8WZA2 whole entry, looked up): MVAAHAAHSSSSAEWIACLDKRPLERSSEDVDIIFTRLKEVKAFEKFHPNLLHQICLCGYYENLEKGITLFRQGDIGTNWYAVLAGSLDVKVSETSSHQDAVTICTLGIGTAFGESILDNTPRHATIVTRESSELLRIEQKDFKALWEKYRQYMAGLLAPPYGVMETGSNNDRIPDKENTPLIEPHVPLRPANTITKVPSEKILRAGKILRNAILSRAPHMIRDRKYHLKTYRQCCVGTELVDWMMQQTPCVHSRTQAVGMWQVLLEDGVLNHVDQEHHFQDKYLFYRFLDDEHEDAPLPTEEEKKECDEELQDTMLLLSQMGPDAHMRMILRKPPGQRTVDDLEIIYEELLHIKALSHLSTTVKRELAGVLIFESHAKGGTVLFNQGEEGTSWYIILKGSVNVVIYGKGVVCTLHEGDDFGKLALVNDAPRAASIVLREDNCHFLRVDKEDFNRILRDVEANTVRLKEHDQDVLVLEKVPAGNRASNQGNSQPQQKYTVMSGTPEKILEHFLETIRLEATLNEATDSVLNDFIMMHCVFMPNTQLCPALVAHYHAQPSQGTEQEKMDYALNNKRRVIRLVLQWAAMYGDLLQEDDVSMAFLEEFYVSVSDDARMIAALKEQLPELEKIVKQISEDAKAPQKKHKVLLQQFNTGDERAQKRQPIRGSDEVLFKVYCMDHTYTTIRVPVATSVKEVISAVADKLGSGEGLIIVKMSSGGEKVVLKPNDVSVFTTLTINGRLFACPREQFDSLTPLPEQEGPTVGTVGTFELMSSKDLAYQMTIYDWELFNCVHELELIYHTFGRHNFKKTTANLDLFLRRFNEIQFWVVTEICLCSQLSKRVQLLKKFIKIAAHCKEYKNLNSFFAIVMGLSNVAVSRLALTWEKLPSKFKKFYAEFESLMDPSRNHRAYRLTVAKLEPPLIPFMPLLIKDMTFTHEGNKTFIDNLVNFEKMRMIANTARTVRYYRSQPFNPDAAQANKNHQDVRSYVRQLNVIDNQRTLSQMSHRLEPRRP

[4] = molecular target: Rap guanine nucleotide exchange factor 4 (Homo sapiens) (UniProt Q8WZA2); experiment: Confirmatory qHTS for antagonist of cAMP-regulated guanine nucleotide exchange factor 4 (EPAC2) (AID 1645885); also: nearly all actives have a fitted effect of over 25% in size; also: potency is read from the fitted curve at half-maximal effect; as to activity change, negative = inhibition: % is scaled to controls: 0 for no effect and ±100 for the full control effect
[5] = molecular target: Rap guanine nucleotide exchange factor 3 (Homo sapiens) (UniProt O95398); experiment: Counterscreen qHTS for antagonist of cAMP-regulated guanine nucleotide exchange factor 3 (EPAC1) (AID 1645888);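 also: fluorescence loss as bound BODIPY-GDP is released from Rap1B; % of control where 0% means no effect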
How it was run: (§1)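 Rap1B–BODIPY-GDP (250 nM) with 50 uM GDP; compounds pin-transferred to 9.74 nM–152 uM final (activator) or from 7.32 nM upwards (inhibitor). Fluorescence Ex/Em 480/540 nm read at 5 and 30 min, then after adding cAMP or buffer, at room temperature.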

[6] = molecular target: Rap guanine nucleotide exchange factor 3 (Homo sapiens) (UniProt O95398); experiment: Counterscreen qHTS for agonist of cAMP-regulated guanine nucleotide exchange factor 3 (EPAC1) (AID 1645889); also: nearly all actives have a fitted effect of over 40% in size; also: potency is read from the fitted curve at half-maximal effect; as to activation: % of control where 0% means no effect
How it was run: as §1

COc1ccccc1C(CC(=O)N1CCCC1)c1ccc2c(c1)OCO2 (stereo not drawn)
inactive: Potency [1] | Potency [2] | activation [3] 2.08% [at 17.1 µM, percent relative to cAMP agonist control] | Potency [4] | activity change, negative = inhibition [5] -9.86% [at 30.8 µM]

COc1cc2c(cc1OC)C(c1ccccc1)N(C(=O)c1ccco1)CC2 (stereo not drawn)
inactive: Potency [1] | Potency [2] | Potency [3] | Potency [4] | Potency [5]

O=C(/C=C/c1ccc2c(c1)OCO2)Nc1cc(S(=O)(=O)N2CCOCC2)ccc1N1CCOCC1
inactive: Potency [1] | Potency [2] | Potency [3] | Potency [4] | Potency [5]

COC(=O)C1=C(C)N(Cc2ccco2)C(=O)/C1=C\c1ccc(N(C)C)cc1
inactive: Potency [1] | Potency [2] | Potency [3] | Potency [4] | Potency [5]

COc1ccc(-c2onc3ccc(C(C)=O)cc23)cc1
inactive: Potency [1] | Potency [5]
active: Potency [2] 79.4 µM | Potency [3] 79.4 µM | Potency [4] 19 µM

CS(=O)(=O)c1cccc(C(=O)OCC(=O)c2ccc3c(c2)OCCO3)c1
inactive: Potency [1] | Potency [2] | activation [3] 8.5% [at 17.1 µM, percent relative to cAMP agonist control] | Potency [4] | activity change, negative = inhibition [5] -4.85% [at 30.8 µM]

CCOC(=O)Cc1nn(Cc2ccccc2)c(=O)c2ccccc12
inactive: Potency [1] | Potency [2] | Potency [3] | Potency [4] | Potency [5]

O=C(O)c1[nH]c2ccccc2c1C(c1cc(Br)ccc1O)c1c(C(=O)O)[nH]c2ccccc12
active: Potency [1] 39.8 µM
inactive: Potency [2] | activation [3] 11.5% [at 17.1 µM, percent relative to cAMP agonist control] | Potency [4] | activity change, negative = inhibition [5] -16.3% [at 30.8 µM]

CC(/C=C1\SC(=S)N(NS(=O)(=O)c2ccc(C)cc2)C1=O)=C\c1ccccc1
inactive: Potency [2] | Potency [3] | Potency [5]
active: Potency [1] 26.9 µM | Potency [4] 47.8 µM

O=C(CSc1nnc(-c2cccnc2)n1CCc1ccccc1)NCc1ccccc1
inactive: Potency [1] | Potency [2] | activation [3] 4.59% [at 17.1 µM, percent relative to cAMP agonist control] | Potency [4] | activity change, negative = inhibition [5] -2.95% [at 30.8 µM]

Cc1cccc(/C(N)=N/OC(=O)Cc2cccc3ccccc23)c1
inactive: Potency [1] | Potency [2] | activation [3] 2.49% [at 17.1 µM, percent relative to cAMP agonist control] | Potency [4] | activity change, negative = inhibition [5] -15.4% [at 30.8 µM]

CC(C(=O)NC1CC(C)(C)NC(C)(C)C1)c1ccc([N+](=O)[O-])cc1 (stereo not drawn)
inactive: Potency [1] | Potency [2] | Potency [3] | Potency [4] | Potency [5]

CCOc1c(S(=O)(=O)N2CCCC2)ccc(Cl)c1Cl
inactive: Potency [1] | Potency [2] | Potency [3] | Potency [4] | Potency [5]

Cc1cc(C)c(S(=O)(=O)N2CCCCC2CCNC(=O)C(=O)NCC2CCCO2)c(C)c1 (stereo not drawn)
inactive: Potency [1] | Potency [2] | activation [3] 2.27% [at 17.1 µM, percent relative to cAMP agonist control] | Potency [4] | activity change, negative = inhibition [5] 6.58% [at 30.8 µM]

COc1ccc(-c2cc(C(F)F)n3ncc(C(=O)N4CCc5ccccc54)c3n2)cc1
inactive: Potency [1] | Potency [2] | Potency [3] | Potency [4] | Potency [5]

CC(=O)C1=C(C)OC2(O)c3ccccc3C(=O)C12O (stereo not drawn)
inactive: Potency [1] | Potency [2] | activation [3] 4.3% [at 17.1 µM, percent relative to cAMP agonist control] | Potency [4] | activity change, negative = inhibition [5] -10.4% [at 30.8 µM]

CCOC(=O)c1c(C)nc2sc(C(N)=O)c(N)c2c1-c1ccccc1
inactive: Potency [1] | Potency [2] | activation [3] -0.736% [at 17.1 µM, percent relative to cAMP agonist control] | Potency [4] | activity change, negative = inhibition [5] -13.8% [at 30.8 µM]

O=C(c1ccc(CSCc2ccccc2F)o1)N1CCN(c2ccc(N3CCOCC3)nn2)CC1
inactive: Potency [1] | Potency [2] | activation [3] 3.73% [at 17.1 µM, percent relative to cAMP agonist control] | Potency [4] | activity change, negative = inhibition [5] -4.38% [at 30.8 µM] | activation [6] 14.5% [at 30.8 µM]

Cc1nc(SC(C)C(=O)NCC2CCCO2)c2cc(-c3ccccc3)sc2n1 (stereo not drawn)
inactive: Potency [1] | Potency [2] | Potency [3] | Potency [4] | Potency [5] | Potency [6]

O=C1NN(c2cccc(Br)c2)C(=O)/C1=C\c1ccccc1
inactive: Potency [2] | Potency [3] | Potency [4] | Potency [5] | Potency [6]
active: Potency [1] 33.8 µM

CCOC(=O)C1=NNC2(CC(=O)N(c3cc(C)cc(C)c3)C2=O)C1 (stereo not drawn)
inactive: Potency [1] | Potency [2] | Potency [3] | Potency [4] | Potency [5] | Potency [6]

COC(=O)c1ccc2c(=O)n3nc(Nc4cc(OC)ccc4OC)sc3nc2c1
inactive: Potency [1] | Potency [2] | Potency [3] | Potency [4] | Potency [5]

CC(=O)c1sc(NC(=O)c2c(F)cccc2F)nc1C
inactive: Potency [1] | Potency [2] | Potency [3] | Potency [4] | Potency [5]

COc1cccc(OC)c1C(=O)Nc1ccccc1Sc1ccccc1
inactive: Potency [1] | Potency [2] | Potency [3] | Potency [4] | Potency [5] | Potency [6]

O=C1Nc2c(Cl)cc(Cl)cc2C1=O
inactive: Potency [1] | Potency [2] | Potency [3] | Potency [4] | Potency [5]
active: Potency [6] 31.6 µM

O=C1NC(=Nc2ccccc2Cl)S/C1=C\c1cccc([N+](=O)[O-])c1O
inactive: Potency [2] | Potency [3] | Potency [4] | Potency [5] | Potency [6]
active: Potency [1] 21.3 µM

COn1c(-c2ccc(Cl)cc2Cl)nc2ncccc21
active: Potency [4] 84.9 µM
inactive: Potency [1] | Potency [2] | Potency [3] | Potency [5] | Potency [6]

Cc1ccsc1C(=O)OCC(=O)NCCNC(=O)COC(=O)c1sccc1C
inactive: Potency [1] | Potency [2] | Potency [3] | Potency [4] | Potency [5] | Potency [6]

CCCCCN(C(=O)CCC(=O)OCc1ccc(C(C)C)cc1)c1c(N)n(CCCC)c(=O)[nH]c1=O
inactive: Potency [1] | Potency [2] | Potency [3] | Potency [4] | Potency [5] | Potency [6]

COc1ccc(CNC(=O)C(=O)Nc2ccc(OC)cc2OC)cc1
inactive: Potency [1] | Potency [2] | Potency [3] | Potency [4] | Potency [5]

O=C(COc1ccc2ccccc2c1)Nc1cccc(C(=O)Nc2ccccc2C(=O)O)c1
inactive: Potency [2] | Potency [3] | Potency [5] | Potency [6]
active: Potency [1] 33.8 µM | Potency [4] 47.8 µM

COc1ccc(C(CC(=O)N2CCOCC2)c2c(OC)cc(OC)c3c(-c4ccccc4)cc(=O)oc23)cc1 (stereo not drawn)
inactive: Potency [2] | Potency [3] | Potency [4] | Potency [5] | Potency [6]
active: Potency [1] 37.9 µM

Cc1ccc(N2NC(=O)/C(=C\c3cc4c(cc3[N+](=O)[O-])OCO4)C2=O)cc1C
active: Potency [1] 75.7 µM
inactive: Potency [2] | Potency [3] | Potency [4] | Potency [5] | Potency [6]

O=C1OC(c2ccc3ccccc3c2O)(c2ccc3ccccc3c2O)c2ccccc21
inactive: Potency [2] | Potency [3] | Potency [4] | Potency [5]
active: Potency [1] 75.7 µM

O=C(COC(=O)CSc1ccc([N+](=O)[O-])cc1)NCc1cccs1
inactive: Potency [1] | Potency [2] | Potency [3] | Potency [4] | Potency [5]

COc1cccc(C(=O)C2=NN(C(C)=O)CC2c2ccco2)c1 (stereo not drawn)
inactive: Potency [1] | Potency [2] | Potency [3] | Potency [4] | Potency [5]

CC(=O)Nc1cccc(NC(=O)CSc2nc(=O)n(CCN3CCOCC3)c3c2CCCC3)c1
inactive: Potency [1] | Potency [2] | Potency [3] | Potency [4] | Potency [5]

CC1C/C(=C/c2cccn2C)C(=O)/C(=C/c2cccn2C)C1 (stereo not drawn)
inactive: Potency [2] | Potency [3] | Potency [4] | Potency [5]
active: Potency [1] 16.9 µM | Potency [6] 79.4 µM

S=C(Nc1cccc2ccccc12)NC1CCCCC1
inactive: Potency [1] | Potency [2] | activation [3] 0.103% [at 17.1 µM, percent relative to cAMP agonist control] | Potency [4] | activity change, negative = inhibition [5] 5.07% [at 30.8 µM] | activation [6] 5.1% [at 30.8 µM]

CC(=O)N(C(C)=O)N1C(=O)c2cccc3c(N4CCOCC4)ccc(c23)C1=O
inactive: Potency [1] | Potency [2] | activation [3] 18.1% [at 17.1 µM, percent relative to cAMP agonist control] | Potency [4] | activity change, negative = inhibition [5] 16.3% [at 30.8 µM]

CN1CCS/C1=C/C=C1\SC(=S)N(CC(=O)O)C1=O
active: Potency [2] 50.1 µM | Potency [6] 14.1 µM
inactive: Potency [1] | activation [3] 15.2% [at 17.1 µM, percent relative to cAMP agonist control] | Potency [4] | activity change, negative = inhibition [5] 62.8% [at 30.8 µM]

CCN(CC)c1nc(SCC(=O)O)nc(N(CC)CC)n1
inactive: Potency [1] | Potency [2] | Potency [3] | Potency [5] | Potency [6]
active: Potency [4] 12 µM

CC1CCN(c2ccc3c(c2)S(=O)(=O)c2ccccc2C3=O)CC1
inactive: Potency [1] | Potency [4] | Potency [5]
active: Potency [2] 112 µM | Potency [3] 100 µM

CNc1nc(-c2ccc(OC)cc2)c(-c2ccc(OC)cc2)s1
inactive: Potency [1] | Potency [2] | Potency [3] | Potency [5]
active: Potency [4] 23.9 µM

Cc1ccc(S(=O)(=O)/N=C2\C=C(Nc3cccc(C(=O)O)c3)C(=O)c3ccccc32)c(C)c1
inactive: Potency [2] | Potency [3] | Potency [4] | Potency [5] | Potency [6]
active: Potency [1] 26.9 µM

CC1(c2ccccc2)CC(C)(C)N2C(=O)Cc3cccc1c32 (stereo not drawn)
inactive: Potency [1] | Potency [2] | Potency [3] | Potency [5]
active: Potency [4] 33.8 µM

O=C(O)c1ccccc1N/N=C/C1=C(N2CCOCC2)C(=C\c2ccccc2)/CC1
inactive: Potency [2] | Potency [3] | Potency [4] | Potency [5]
active: Potency [1] 67.5 µM
